# According to PMC4336329 (PLoS ONE, 2015):
# Among all 310,000 compounds or so, about 14,000 (4.5%) showed an effect of 50% or more. The effect is printed as a negative number. The list comes from a sample in which strong results are over-represented; it also holds similar structures and randomly drawn compounds.
# Target: human ether-à-go-go-related gene (hERG) potassium channel (human, UniProt Q12809)
# Experiment: primary screen, population patch clamp on CHO cells stably expressing hERG; higher = less effect of the substance
# 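Note: peak tail current of the secondary pulse compared with the same well before compound.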
# Sequence of human ether-à-go-go-related gene (hERG) potassium channel (Q12809 whole entry, looked up): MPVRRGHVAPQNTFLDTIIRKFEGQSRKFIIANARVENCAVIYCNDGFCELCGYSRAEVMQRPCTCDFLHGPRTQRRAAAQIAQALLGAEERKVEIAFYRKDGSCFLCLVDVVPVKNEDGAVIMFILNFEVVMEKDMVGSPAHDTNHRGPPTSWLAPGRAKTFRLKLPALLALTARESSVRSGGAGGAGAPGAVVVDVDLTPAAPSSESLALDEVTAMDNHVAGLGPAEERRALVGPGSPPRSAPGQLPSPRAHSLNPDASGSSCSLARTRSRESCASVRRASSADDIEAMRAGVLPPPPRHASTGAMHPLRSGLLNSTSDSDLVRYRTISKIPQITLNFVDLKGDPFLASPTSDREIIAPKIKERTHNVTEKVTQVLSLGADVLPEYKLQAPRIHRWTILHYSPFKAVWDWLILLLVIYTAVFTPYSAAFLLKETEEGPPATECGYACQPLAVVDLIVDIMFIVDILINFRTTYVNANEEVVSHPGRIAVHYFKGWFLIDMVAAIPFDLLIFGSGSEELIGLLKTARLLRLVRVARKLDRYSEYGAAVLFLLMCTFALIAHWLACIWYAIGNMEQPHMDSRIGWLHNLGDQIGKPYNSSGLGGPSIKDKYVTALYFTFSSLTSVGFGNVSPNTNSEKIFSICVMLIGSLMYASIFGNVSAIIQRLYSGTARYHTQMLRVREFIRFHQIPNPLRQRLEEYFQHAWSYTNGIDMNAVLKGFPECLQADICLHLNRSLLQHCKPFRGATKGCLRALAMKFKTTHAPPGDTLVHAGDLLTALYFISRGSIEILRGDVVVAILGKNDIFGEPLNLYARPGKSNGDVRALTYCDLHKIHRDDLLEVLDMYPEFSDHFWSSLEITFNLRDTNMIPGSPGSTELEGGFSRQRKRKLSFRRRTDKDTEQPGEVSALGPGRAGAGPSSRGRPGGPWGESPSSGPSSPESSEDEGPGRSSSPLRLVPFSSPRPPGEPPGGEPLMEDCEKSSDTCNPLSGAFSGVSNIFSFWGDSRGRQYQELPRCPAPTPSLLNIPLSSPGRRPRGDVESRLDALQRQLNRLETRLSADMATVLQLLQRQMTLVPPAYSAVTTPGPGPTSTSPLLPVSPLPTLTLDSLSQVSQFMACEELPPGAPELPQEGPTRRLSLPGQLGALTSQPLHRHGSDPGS
row,Compound,"hERG current change (%, negative = inhibition) at 10uM [%]"
1,COc1ccc(N(CC(=O)NCc2ccc(Cl)cc2)S(=O)(=O)c2c(C)noc2C)cc1,15.1
2,O=c1oc(-c2ccc([N+](=O)[O-])cc2)nc2ccccc12,18.2
3,Cc1[nH]c2ccccc2c(=O)c1SC(F)(F)C(F)C(F)(F)F (centres unmarked),-5.97
4,O=C(COc1ccc(Cl)cc1Cl)NCCCNC(=O)c1cnccn1,-56.5
5,CCOc1ccc(C(=O)Nc2nnc(C)s2)cc1OCC,-4.04
6,O=C(CCNC(=O)c1ccco1)Nc1ccc(OC(F)F)cc1,-23.8
7,C/C(=N\NC(=O)c1nonc1N)c1cccs1,4.26
8,Cc1ccc(CN(C(=O)COc2ccc(C)c(C)c2)C2CCS(=O)(=O)C2)o1 (centres unmarked),-53.6
9,COc1ccc2[nH]cc(C(=O)CN(C)C)c2c1,9.06
10,CCCc1[nH]n(-c2ccc([N+](=O)[O-])cc2)c(=O)c1C=NCCc1ccc(OC)c(OC)c1,-19.4
11,O=C(NC1CCCN(CCc2ccccc2)C1)c1c(F)cccc1F (centres unmarked),-46.2
12,CCCc1cc(N2CCN(C(=O)c3ccco3)CC2)n2c(nc3ccccc32)c1C#N,-56.1
13,O=C([O-])/C=C1\CCCc2ccccc2C1O.[Na+] (centres unmarked),18.4
14,O=C(O)CSc1cc(C(F)(F)F)nc(-c2ccccn2)n1,5.55
15,COc1ccc(Cn2c(N)c(C#N)c3nc4ccccc4nc32)cc1,11.2
16,COC(=O)c1n[nH]n(-c2ccc(F)c(Cl)c2)c1=O,9.84
17,CCN(CC(=O)Nc1cc(C)nn1-c1nc(C)cc(C)n1)Cc1ccccc1,-42.8
18,COc1ccc(C)cc1NC(=O)c1cc(S(=O)(=O)N2CCCCC2)ccc1N1CCOCC1,-39.2
19,c1ccc(N2N=C(c3cccs3)CC2c2ccco2)cc1 (centres unmarked),2.24
20,CS(=O)(=O)c1ccc(Cl)c(NC(=O)c2cc(S(=O)(=O)N3CCOCC3)ccc2N2CCCC2)c1,-81.3
21,Cc1cc(CN2CCCC(C(=O)Nc3cccc(-n4cccn4)c3)C2)cc(C)c1O (centres unmarked),-42
22,OC1(c2ccc(Br)cc2)CN(c2ccccc2)C2=[N+]1CCS2.[Br-] (centres unmarked),-19.5

row,Compound,"hERG current change (%, negative = inhibition) at 10uM [%]"
1,COc1cc(CNCCN2CCOCC2)ccc1OCc1ccc(Cl)cc1Cl.Cl,-69.7
2,Brc1ccc(CNCc2cccs2)cc1,-55.1
3,Cc1ccc(N(C)C(=O)n2cnc3ccccc32)cc1,-1.52
4,O=C(COC(=O)CC1CC2CCC1C2)Nc1ccc(F)cc1 (centres unmarked),-22.4
5,COC(=O)c1ccccc1S(=O)(=O)N1CCC(C(=O)OC(C)C(=O)Nc2ccc(NC(C)=O)cc2)CC1 (centres unmarked),-14.6
6,CCN(CC)C(=O)CC(c1ccc(F)cc1)c1ccc(OC)cc1 (centres unmarked),-25.1
7,COc1ccc(S(=O)(=O)N(Cc2ccccc2)c2ccccc2C(=O)N2CCOCC2)cc1,-8.54
8,Cc1ccc(-c2nnc(OCCN3CCOCC3)c3ccccc23)cc1,-43.4
9,CC(NS(=O)(=O)c1ccc(Cl)cc1)C(=O)Nc1ccc2c(c1)OCCO2 (centres unmarked),-19.4
10,O=C(CCCOc1ccc(Cl)cc1Cl)NCCCn1ccnc1,-62.5
11,O=C(NC1CCCC1)C(c1cccs1)N(Cc1ccco1)C(=O)Cn1nnc(-c2cccs2)n1 (centres unmarked),2.45
12,Cc1cccc(NC(=O)CC2c3ccccc3Oc3ccccc32)c1,18
13,O=C(NCc1ccncc1)/C(=C\c1ccc(F)cc1)NC(=O)c1ccccc1,-70.9
14,C[N+]1(CC(O)COCC2COc3ccccc3O2)CCOCC1.[I-] (centres unmarked),18.3
15,Cc1ccc(C(=O)COC(=O)c2ccccc2NC(=O)c2ccccc2)cc1[N+](=O)[O-],4.55
16,NC(=O)C1CCN(c2oc(/C=C/c3ccc(F)cc3)nc2S(=O)(=O)c2ccccc2)CC1,5.52
17,Cc1ccc2c(C)c(C(=O)Nc3c(C)n(C)n(-c4ccccc4)c3=O)oc2c1,-2.96
18,COc1ccc(NC2SC(=O)N(C)C2=O)cc1 (centres unmarked),1.36
19,Fc1cccc(Cl)c1CSc1nnc2ccccn12,9.48
20,CSc1ccc(/C=C(/NC(=O)c2ccccc2)C(=O)NCCCn2ccnc2)cc1,-60.8
21,O=C(CN1C(=O)C2CC=CCC2C1=O)Nc1ccccc1N1CCCC1 (centres unmarked),6.41
22,CCOC(=O)c1ccc(N2C(=O)Cc3ccccc3C2=O)cc1,20.9

row,Compound,"hERG current change (%, negative = inhibition) at 10uM [%]"
1,Cc1cc2cc(CCNC(=O)C(C)C)c(=O)[nH]c2cc1C,2.03
2,O=S(=O)(Cc1cccc(C(F)(F)F)c1)c1ncn[nH]1,17.9
3,O=C(Nc1nnc(CCN2CCCCC2)s1)c1cccc(Cl)c1,-10.8
4,O=C(NCc1ccc2c(c1)OCO2)C1CCN(Cc2cnn(-c3ccccc3)c2-n2cccc2)CC1,-49.2
5,CCCc1c(O)nc(SCCN(CC)CC)n(C(=O)c2ccccc2)c1=O.Cl,-58
6,Cc1nc2ccccn2c1C(=O)N/N=C/c1ccc([N+](=O)[O-])cc1,2.88
7,CC(c1nnc(SCC(=O)NC(=O)NCc2ccco2)n1-c1ccc(Cl)cc1)N(C)C (centres unmarked),-8.66
8,CC(C)(C)Nc1c2ccccc2nc2ccccc12,-68.2
9,CCOc1ccc(Nc2nc(N3CCOCC3)nc(N3CCOCC3)n2)cc1,-17.9
10,COc1cccc(OCC(O)CN2CCN(c3ccc(Cl)cc3)CC2)c1 (centres unmarked),-71.9
11,CCN(CC)S(=O)(=O)c1ccc(N2CCCC2)c(NC(=O)c2ccccc2OC)c1,-65.7
12,CN(C)CCCNC(=O)N1c2ccccc2Sc2ccccc21,1.39
13,Cc1ccc(S(=O)(=O)C2(C(=O)N3CCN(c4cc(C)ccc4C)CC3)CC2)cc1,-15.2
14,Cc1cccc(N2CCN(CC(=O)Nc3nccs3)CC2)c1C,-45.3
15,Cc1ccc2[nH]c(=O)c(CN(Cc3ccco3)C(=O)N3CCOCC3)cc2c1,-0.449
16,COc1ccc(C(=O)N2CCN(c3c(C)cccc3C)CC2)cc1OC,-68.8
17,Cc1cc(CN(C)C(=O)c2ccc(OC3CCN(Cc4ccccn4)CC3)cc2)on1,-37.7
18,CCOc1ccc(S(=O)(=O)N2CCN(Cc3ccc4c(c3)OCO4)CC2)cc1Cl,-8.94
19,O=C(NCc1ccc2c(c1)OCO2)c1cnc2ccccn2c1=O,-6.29
20,COc1ccc(Cl)cc1NC(=O)C(C)N1CCN(c2ccccn2)CC1 (centres unmarked),-18.3
21,COc1ccc(NC(=O)CN2CCN(C(=S)NC3CCCC3)CC2)cc1,-39.1
22,NC(=O)C1(N2CCCCC2)CCN(C(=O)CSc2nc3ccccc3o2)CC1,-4.85

row,Compound,"hERG current change (%, negative = inhibition) at 10uM [%]"
1,O=C(CCn1nc(-c2ccc(Cl)cc2)ccc1=O)N1CCN(c2ccccc2)CC1,-45.9
2,CN1CCN(S(=O)(=O)c2cccc(C(=O)N3CCN(c4ccccc4F)CC3)c2)CC1,-0.195
3,O=C(NC1CCCC1)C(=O)N(Cc1cccnc1)C(C(=O)NC1CCCC1)c1ccco1 (centres unmarked),19.6
4,CS(=O)(=O)c1ccc(Cl)c(NC(=O)COC(=O)c2ccc(-n3cnnn3)cc2)c1,-7.82
5,Cl.Fc1ccc2c(c1)nnn2C1CCN(Cc2nnnn2C2CCCCC2)CC1,-38.1
6,COc1ccc(NC(=O)N2CCCC2)cc1OC,-10.2
7,COC(=O)c1[nH]c2ccccc2c1NC(=O)CN1CCCCCC1,-21.5
8,Cc1ccc(/C(O)=C/C(=O)C(=O)NNC(=O)C(O)(c2ccccc2)c2ccccc2)cc1,14.5
9,Clc1ccc(CSc2nnc(-c3ccccn3)n2Cc2ccco2)c(Cl)c1,-5.15
10,CN1CCN(CC(O)COc2ccccc2)CC1 (centres unmarked),-0.905
11,CCCNC(=O)COC(=O)c1ccccc1OCc1ccc(Cl)cc1,-0.354
12,CCOC(=O)C1(Cc2ccc(Cl)cc2)CCN(Cc2cn(CC)nc2C)CC1,-67.7
13,Cc1ccc(C#CC[N+]2(CC#Cc3ccc(C)cc3)CCCCC2)cc1.[Br-],-106
14,CC(Oc1ccc(Br)cc1)C(=O)Nc1nc(-c2ccccn2)cs1 (centres unmarked),-5.7
15,CCN(CC#CCC1(O)c2ccccc2-c2ccccc21)C(C)C,-9.99
16,CC(C)C(=O)Nc1ccc(NC(=O)CCc2ccccc2)cn1,18.4
17,COc1ccccc1NC(=O)CSc1nc2c(sc3ccccc32)c(=O)n1CCN(C)C.Cl,11.5
18,Cc1ccc(OCc2cc(C(=O)NC(C)Cc3cccnc3)no2)cc1C (centres unmarked),-91
19,CN1CCC(OC(=O)c2cc3cc(Cl)cc(Cl)c3oc2=O)CC1,-17.8
20,COc1ccc(N2CCN(C(=O)CNC(=O)c3cccs3)CC2)cc1,10.9
